The record followed here is PubChem BioAssay (EPA / NIEHS).

Active and inactive are the calls of the source. How the source made its calls: active means hit-call score of the fitted dose curve at least 0.9, where 1 is the maximum; inactive means score below 0.9.

A short description of the first experiment: CCTE_Padilla_ZF_Score.Edema: CCTE's 144 Hour Post-fertilization zebrafish Assay Score for Edema Malformation, Padilla Lab (AID 2284406). A digest of the protocol:
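Wild-type zebrafish embryos, one per well in Hanks' solution, dosed at 6-8 hpf, sealed and reared at 26C on a 14:10 h cycle; rinsed on 5 dpf. At 6 dpf, blinded assessors scored edema by stereomicroscopy.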
In the case of `O=C(O)C(F)(F)C(F)(F)C(F)(F)C(F)(F)C(F)(F)C(F)(F)C(F)(F)C(F)F`, the result was inactive.

Consider `C=C(F)C(=O)OC(C(F)(F)F)C(F)(F)F`, for which the outcome was inactive.

On to `OCC(F)(OC(F)(F)C(F)(OC(F)(F)C(F)(F)C(F)(F)F)C(F)(F)F)C(F)(F)F` (centres undefined), for which the molecule was classed as inactive.

For the molecule `O=S(=O)(O)C(F)(F)C(F)(F)OC(F)(F)C(F)(F)F`, the call was inactive.

As to `C=C(C)C(=O)OCCC(F)(F)C(F)(F)C(F)(F)C(F)(F)C(F)(F)C(F)(F)C(F)(F)C(F)(F)F`, the molecule was classed as inactive.

In the case of `O=C(O)C(F)(F)OC(F)(F)C(F)(F)OC(F)(F)C(F)(F)C(F)(F)C(F)(F)F`, the molecule was classed as inactive.

Another experiment is described as follows: CCTE_Padilla_ZF_Score.Spine: CCTE's 144 Hour Post-fertilization zebrafish Assay Score for Spine Malformation, Padilla Lab (AID 2284407). Put shortly: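 Wild-type zebrafish embryos, one per well in Hanks' solution, dosed at 6–8 hpf in sealed plates at 26C, 14:10 h light:dark; rinsed at 5 dpf. Two blinded assessors scored spinal defects by stereomicroscopy at 6 dpf; fitted versus DMSO.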
In the case of `O=C(O)C(F)(F)C(F)(F)C(F)(F)C(F)(F)C(F)(F)C(F)(F)C(F)(F)C(F)F`, the outcome was inactive.

In the case of `C=C(F)C(=O)OC(C(F)(F)F)C(F)(F)F`, the result was inactive.

For `OCC(F)(OC(F)(F)C(F)(OC(F)(F)C(F)(F)C(F)(F)F)C(F)(F)F)C(F)(F)F` (centres undefined), the outcome was inactive.

For `O=S(=O)(O)C(F)(F)C(F)(F)OC(F)(F)C(F)(F)F`, the molecule was classed as inactive.

Turning to `C=C(C)C(=O)OCCC(F)(F)C(F)(F)C(F)(F)C(F)(F)C(F)(F)C(F)(F)C(F)(F)C(F)(F)F`, the molecule was called inactive.

For the molecule `O=C(O)C(F)(F)OC(F)(F)C(F)(F)OC(F)(F)C(F)(F)C(F)(F)C(F)(F)F`, the molecule was called inactive.

A short description of the next experiment: CCTE_Padilla_ZF_Score.Swim_bladder: CCTE's 144 Hour Post-fertilization zebrafish Assay Score for Swim Bladder Malformation, Padilla Lab (AID 2284408). Put shortly:
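Wild-type zebrafish embryos, one per well in 10% Hanks', dosed at 6–8 hpf, sealed, reared at 26C and rinsed at 5 dpf. Blinded assessors scored uninflated swim bladder by stereomicroscopy at 6 dpf, relative to DMSO.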
`O=C(O)C(F)(F)C(F)(F)C(F)(F)C(F)(F)C(F)(F)C(F)(F)C(F)(F)C(F)F`: the molecule was called inactive.

With `C=C(F)C(=O)OC(C(F)(F)F)C(F)(F)F`, the outcome was inactive.

With `OCC(F)(OC(F)(F)C(F)(OC(F)(F)C(F)(F)C(F)(F)F)C(F)(F)F)C(F)(F)F` (centres undefined), the result was inactive.

Turning to `O=S(=O)(O)C(F)(F)C(F)(F)OC(F)(F)C(F)(F)F`, the call was inactive.

Regarding `C=C(C)C(=O)OCCC(F)(F)C(F)(F)C(F)(F)C(F)(F)C(F)(F)C(F)(F)C(F)(F)C(F)(F)F`, the molecule was classed as inactive.

`O=C(O)C(F)(F)OC(F)(F)C(F)(F)OC(F)(F)C(F)(F)C(F)(F)C(F)(F)F`: the result was inactive.

The nature of another experiment: CCTE_Padilla_ZF_Score.Position: CCTE's 144 Hour Post-fertilization zebrafish Assay Score for Position, Padilla Lab (AID 2284409). A digest of the protocol:
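Wild-type zebrafish embryos (with chorions) exposed singly from 6–8 hpf in sealed wells of Hanks' solution at 26C, rinsed at 5 dpf. At 6 dpf, blinded assessors scored abnormal water-column position by brightfield stereomicroscopy, relative to DMSO.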
For `O=C(O)C(F)(F)C(F)(F)C(F)(F)C(F)(F)C(F)(F)C(F)(F)C(F)(F)C(F)F`, the molecule was classed as inactive.

On to `C=C(F)C(=O)OC(C(F)(F)F)C(F)(F)F`, for which the outcome was inactive.

`OCC(F)(OC(F)(F)C(F)(OC(F)(F)C(F)(F)C(F)(F)F)C(F)(F)F)C(F)(F)F` (centres undefined): the molecule was called inactive.

`O=S(=O)(O)C(F)(F)C(F)(F)OC(F)(F)C(F)(F)F`: the outcome was inactive.

Consider `C=C(C)C(=O)OCCC(F)(F)C(F)(F)C(F)(F)C(F)(F)C(F)(F)C(F)(F)C(F)(F)C(F)(F)F`, for which the molecule was called inactive.

Turning to `O=C(O)C(F)(F)OC(F)(F)C(F)(F)OC(F)(F)C(F)(F)C(F)(F)C(F)(F)F`, the call was inactive.
